Consider 1 sequence from publication PMC7862700, “An all-to-all approach to the identification of sequence-specific readers for epigenetic DNA modifications on cytosine”.

Holding throughout (experiment): DAPPL (digital affinity profiling via proximity ligation, sequencing); 10 mM Tris-HCl pH 7.5, 50 mM NaCl, 1 mM DTT, 4% glycerol, room temperature, 30 min; GST-TFs on glutathione beads, 16-mer random dsDNA library, 0.1% formaldehyde crosslink after washing; high values mean tight binding
The target of one assay is T1, FLI1 (Homo sapiens, UniProt Q01543 1-452).
T1 sequence: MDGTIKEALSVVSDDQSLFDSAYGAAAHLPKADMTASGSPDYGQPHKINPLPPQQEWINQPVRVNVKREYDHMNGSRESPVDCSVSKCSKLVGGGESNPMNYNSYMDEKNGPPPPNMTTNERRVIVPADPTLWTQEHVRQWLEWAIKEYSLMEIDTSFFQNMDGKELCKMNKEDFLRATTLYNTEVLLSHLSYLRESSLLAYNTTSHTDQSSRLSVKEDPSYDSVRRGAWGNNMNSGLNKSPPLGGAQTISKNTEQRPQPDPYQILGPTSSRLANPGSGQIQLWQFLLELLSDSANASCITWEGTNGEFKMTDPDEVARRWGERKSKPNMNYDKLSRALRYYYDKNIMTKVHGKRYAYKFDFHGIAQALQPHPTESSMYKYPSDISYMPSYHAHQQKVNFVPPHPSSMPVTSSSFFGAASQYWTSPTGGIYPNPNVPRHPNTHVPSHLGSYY
The conditions noted are these: protein: recombinant; tags: N-terminal GST; dsDNA, one strand shown. Summed up:
(§1)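 In yeast, human transcription factors were expressed with a GST fusion, then pulled down on glutathione beads and given DNA barcodes. Pooled with a tag-only sample, they were exposed to 200 nmole of a 16-mer random double-stranded DNA library (Tris/NaCl/DTT/glycerol buffer, room temperature, 30 min), washed, crosslinked with 0.1% formaldehyde, proximity-ligated using BsaI/T4 ligase for 1 h at 37 °C, PCR-amplified and read on an Illumina NextSeq500. Each hexamer's frequency of reads for a factor, divided by the matching frequency for the tag-only sample, gives the binding signal.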

For a further assay, the target named is T2, ELK1 (Homo sapiens, UniProt P19419 1-428).
T2 sequence: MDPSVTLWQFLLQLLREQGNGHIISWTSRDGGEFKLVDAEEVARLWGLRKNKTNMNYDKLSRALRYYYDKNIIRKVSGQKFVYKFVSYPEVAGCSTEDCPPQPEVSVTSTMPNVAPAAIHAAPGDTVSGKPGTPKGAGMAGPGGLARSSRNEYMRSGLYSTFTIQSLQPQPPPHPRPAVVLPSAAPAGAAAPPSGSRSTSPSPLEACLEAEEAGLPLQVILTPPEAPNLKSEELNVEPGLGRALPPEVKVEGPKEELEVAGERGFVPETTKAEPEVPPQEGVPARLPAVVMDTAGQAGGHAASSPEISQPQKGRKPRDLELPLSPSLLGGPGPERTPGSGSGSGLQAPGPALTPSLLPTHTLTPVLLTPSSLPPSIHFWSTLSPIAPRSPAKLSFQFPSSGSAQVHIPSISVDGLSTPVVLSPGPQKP
The conditions noted are these: protein: recombinant; tags: N-terminal GST; dsDNA, one strand shown. The gist of the method:
as §1

Another assay concerns the target T3, GABPA (Homo sapiens, UniProt Q06546 1-454).
T3 sequence: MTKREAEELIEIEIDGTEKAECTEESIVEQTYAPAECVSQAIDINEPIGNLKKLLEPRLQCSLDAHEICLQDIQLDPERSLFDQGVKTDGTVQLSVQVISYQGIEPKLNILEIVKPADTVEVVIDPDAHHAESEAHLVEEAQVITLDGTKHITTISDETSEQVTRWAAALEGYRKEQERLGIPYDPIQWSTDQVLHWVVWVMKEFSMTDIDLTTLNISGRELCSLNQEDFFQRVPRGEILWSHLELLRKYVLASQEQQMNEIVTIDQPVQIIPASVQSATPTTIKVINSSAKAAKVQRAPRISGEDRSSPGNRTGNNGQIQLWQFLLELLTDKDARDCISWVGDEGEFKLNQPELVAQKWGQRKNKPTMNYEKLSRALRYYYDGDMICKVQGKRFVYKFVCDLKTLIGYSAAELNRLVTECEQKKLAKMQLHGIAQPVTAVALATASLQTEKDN
The conditions noted are these: protein: recombinant; tags: N-terminal GST; dsDNA, one strand shown. Summed up: as §1

A further assay deals with T4, ERG (Homo sapiens, UniProt P11308 1-479).
T4 sequence: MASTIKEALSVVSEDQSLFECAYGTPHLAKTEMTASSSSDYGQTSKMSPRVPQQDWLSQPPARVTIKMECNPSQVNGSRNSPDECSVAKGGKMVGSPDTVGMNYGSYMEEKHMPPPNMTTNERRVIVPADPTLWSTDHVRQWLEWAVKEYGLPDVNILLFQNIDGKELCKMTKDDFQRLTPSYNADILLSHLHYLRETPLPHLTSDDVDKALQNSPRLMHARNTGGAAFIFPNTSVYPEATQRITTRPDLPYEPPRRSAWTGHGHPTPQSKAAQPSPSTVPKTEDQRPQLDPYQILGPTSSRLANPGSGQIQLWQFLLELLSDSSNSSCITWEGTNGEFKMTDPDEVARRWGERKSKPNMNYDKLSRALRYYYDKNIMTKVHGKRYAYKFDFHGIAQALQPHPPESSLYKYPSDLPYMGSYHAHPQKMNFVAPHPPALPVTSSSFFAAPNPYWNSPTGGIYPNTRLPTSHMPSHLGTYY
The conditions noted are these: protein: recombinant; tags: N-terminal GST; dsDNA, one strand shown. The gist of the method: as §1

A further assay deals with ELF1 (Homo sapiens, UniProt P32519 1-619). The settings on record: protein: recombinant; tags: N-terminal GST; dsDNA, one strand shown. Summed up:
as §1

In another assay the target is T5, EHF (Homo sapiens, UniProt Q9NZC4 1-300).
T5 sequence: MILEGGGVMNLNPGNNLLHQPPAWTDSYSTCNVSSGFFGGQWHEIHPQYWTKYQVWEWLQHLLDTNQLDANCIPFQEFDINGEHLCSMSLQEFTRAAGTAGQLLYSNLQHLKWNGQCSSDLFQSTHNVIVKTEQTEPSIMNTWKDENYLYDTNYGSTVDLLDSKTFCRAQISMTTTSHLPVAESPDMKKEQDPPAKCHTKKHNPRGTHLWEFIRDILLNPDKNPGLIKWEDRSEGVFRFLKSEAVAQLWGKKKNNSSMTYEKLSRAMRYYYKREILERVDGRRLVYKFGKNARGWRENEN
The settings on record: protein: recombinant; tags: N-terminal GST; dsDNA, one strand shown. Summed up: as §1

A further assay addresses SPI1 (Homo sapiens, UniProt P17947 1-270). The conditions noted are these: protein: recombinant; tags: N-terminal GST; dsDNA, one strand shown. The gist of the method:
as §1

Another assay has as its target SPIB (Homo sapiens, UniProt Q01892 1-262). The conditions noted are these: protein: recombinant; tags: N-terminal GST; dsDNA, one strand shown. The gist of the method:
as §1

A further assay addresses T6, ELK3 (Homo sapiens, UniProt P41970 1-407).
T6 sequence: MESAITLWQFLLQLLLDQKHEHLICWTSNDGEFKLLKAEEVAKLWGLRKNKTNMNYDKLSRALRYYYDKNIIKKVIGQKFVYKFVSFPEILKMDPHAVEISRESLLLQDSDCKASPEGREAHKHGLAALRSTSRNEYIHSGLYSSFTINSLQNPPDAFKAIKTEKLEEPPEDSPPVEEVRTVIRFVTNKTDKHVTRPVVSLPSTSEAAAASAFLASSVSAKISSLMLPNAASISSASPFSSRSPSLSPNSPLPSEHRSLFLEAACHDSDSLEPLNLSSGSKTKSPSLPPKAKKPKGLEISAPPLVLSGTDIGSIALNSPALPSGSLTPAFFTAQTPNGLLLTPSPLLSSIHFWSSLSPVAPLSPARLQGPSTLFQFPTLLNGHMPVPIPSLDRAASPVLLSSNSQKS
The settings on record: protein: recombinant; tags: N-terminal GST; dsDNA, one strand shown. Summed up:
as §1

In a further assay the target is T7, FEV (Homo sapiens, UniProt Q99581 1-238).
T7 sequence: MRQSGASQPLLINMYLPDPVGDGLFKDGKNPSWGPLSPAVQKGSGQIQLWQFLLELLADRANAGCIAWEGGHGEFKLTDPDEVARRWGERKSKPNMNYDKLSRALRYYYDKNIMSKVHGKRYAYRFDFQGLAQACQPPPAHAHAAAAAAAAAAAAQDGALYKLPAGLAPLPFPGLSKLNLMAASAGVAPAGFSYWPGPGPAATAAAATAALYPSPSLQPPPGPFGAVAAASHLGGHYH
The conditions noted are these: protein: recombinant; tags: N-terminal GST; dsDNA, one strand shown. The gist of the method:
as §1

The next assay concerns the target ETV5 (Homo sapiens, UniProt P41161 1-510). The conditions noted are these: protein: recombinant; tags: N-terminal GST; dsDNA, one strand shown. Summed up: as §1
In the next assay the target is HSF1 (Homo sapiens, UniProt Q00613 1-529). The settings on record: protein: recombinant; tags: N-terminal GST; chain copies: 3; dsDNA, one strand shown. Summed up: as §1
The target in another assay is T8, SPIC (Homo sapiens, UniProt Q8N5J4 1-248).
T8 sequence: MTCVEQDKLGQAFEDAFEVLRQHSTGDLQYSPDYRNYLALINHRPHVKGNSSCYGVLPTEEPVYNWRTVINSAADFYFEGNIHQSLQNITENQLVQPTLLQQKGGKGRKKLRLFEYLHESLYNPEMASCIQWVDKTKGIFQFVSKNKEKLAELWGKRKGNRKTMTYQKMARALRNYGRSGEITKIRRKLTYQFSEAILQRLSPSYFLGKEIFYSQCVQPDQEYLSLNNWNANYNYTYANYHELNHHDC
The conditions noted are these: protein: recombinant; tags: N-terminal GST; dsDNA, one strand shown. The gist of the method:
as §1

For the next assay, the target named is ELF4 (Homo sapiens, UniProt Q99607 1-663). The conditions noted are these: protein: recombinant; tags: N-terminal GST; dsDNA, one strand shown. Summed up:
as §1

In a further assay the target is T9, ELK4 (Homo sapiens, UniProt P28324-2 1-405).
T9 sequence: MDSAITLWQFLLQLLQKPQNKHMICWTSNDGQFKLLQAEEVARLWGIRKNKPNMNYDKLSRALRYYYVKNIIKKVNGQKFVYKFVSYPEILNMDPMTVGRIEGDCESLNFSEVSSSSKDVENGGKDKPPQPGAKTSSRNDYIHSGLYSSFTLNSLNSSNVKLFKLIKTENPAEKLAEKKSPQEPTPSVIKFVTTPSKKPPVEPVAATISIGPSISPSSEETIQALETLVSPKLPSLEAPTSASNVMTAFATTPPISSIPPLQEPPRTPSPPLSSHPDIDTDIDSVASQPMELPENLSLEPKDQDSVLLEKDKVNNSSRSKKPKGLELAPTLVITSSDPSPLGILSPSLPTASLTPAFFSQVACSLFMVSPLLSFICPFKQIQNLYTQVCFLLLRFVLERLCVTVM
The settings on record: protein: recombinant; tags: N-terminal GST; dsDNA, one strand shown. The gist of the method:
as §1

The target in another assay is T10, ETV2 (Homo sapiens, UniProt O00321 1-342).
T10 sequence: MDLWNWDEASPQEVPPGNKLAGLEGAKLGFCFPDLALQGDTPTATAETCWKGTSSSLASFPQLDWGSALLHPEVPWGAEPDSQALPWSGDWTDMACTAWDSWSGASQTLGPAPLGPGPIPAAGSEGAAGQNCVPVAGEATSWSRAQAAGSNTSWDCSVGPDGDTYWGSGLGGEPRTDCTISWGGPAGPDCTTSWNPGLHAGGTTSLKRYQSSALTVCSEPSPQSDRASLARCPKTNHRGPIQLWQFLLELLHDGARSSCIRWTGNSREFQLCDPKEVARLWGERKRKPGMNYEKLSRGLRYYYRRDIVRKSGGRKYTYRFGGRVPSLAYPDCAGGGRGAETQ
The conditions noted are these: protein: recombinant; tags: N-terminal GST; dsDNA, one strand shown. The gist of the method:
as §1

Another assay addresses T11, ELF3 (Homo sapiens, UniProt P78545 1-371).
T11 sequence: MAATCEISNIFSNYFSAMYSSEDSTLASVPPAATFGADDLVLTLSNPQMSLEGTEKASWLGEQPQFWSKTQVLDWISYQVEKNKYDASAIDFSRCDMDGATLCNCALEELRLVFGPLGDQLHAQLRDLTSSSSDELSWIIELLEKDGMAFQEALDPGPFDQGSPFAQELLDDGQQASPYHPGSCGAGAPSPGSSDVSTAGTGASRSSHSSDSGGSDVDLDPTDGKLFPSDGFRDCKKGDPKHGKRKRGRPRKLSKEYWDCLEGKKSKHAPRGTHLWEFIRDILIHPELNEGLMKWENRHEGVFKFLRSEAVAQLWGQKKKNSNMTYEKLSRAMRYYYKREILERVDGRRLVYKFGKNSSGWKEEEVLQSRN
The conditions noted are these: protein: recombinant; tags: N-terminal GST; dsDNA, one strand shown. Summed up:
as §1

In the next assay the target is CRX (Homo sapiens, UniProt O43186 1-299). The conditions noted are these: protein: recombinant; tags: N-terminal GST; dsDNA, one strand shown. The gist of the method: as §1
Another assay has as its target ETV1 (Homo sapiens, UniProt P50549 1-477). The settings on record: protein: recombinant; tags: N-terminal GST; dsDNA, one strand shown. The gist of the method: as §1

Chain of ETV5 (P41161 whole entry): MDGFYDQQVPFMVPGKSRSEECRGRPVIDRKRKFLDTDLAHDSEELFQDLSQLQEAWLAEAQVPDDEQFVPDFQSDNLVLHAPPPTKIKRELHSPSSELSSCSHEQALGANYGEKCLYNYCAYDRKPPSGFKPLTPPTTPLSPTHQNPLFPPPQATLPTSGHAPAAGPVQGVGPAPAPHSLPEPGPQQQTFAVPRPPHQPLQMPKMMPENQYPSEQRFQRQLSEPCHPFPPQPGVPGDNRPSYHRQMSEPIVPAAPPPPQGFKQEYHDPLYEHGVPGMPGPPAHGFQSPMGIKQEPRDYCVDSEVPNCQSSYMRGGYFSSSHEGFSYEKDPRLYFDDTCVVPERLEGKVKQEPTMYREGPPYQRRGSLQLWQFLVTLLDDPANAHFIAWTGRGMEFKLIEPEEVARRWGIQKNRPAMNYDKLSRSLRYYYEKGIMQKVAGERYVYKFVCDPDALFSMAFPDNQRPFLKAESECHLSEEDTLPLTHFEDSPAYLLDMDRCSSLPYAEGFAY
Chain of ELF4 (Q99607 whole entry): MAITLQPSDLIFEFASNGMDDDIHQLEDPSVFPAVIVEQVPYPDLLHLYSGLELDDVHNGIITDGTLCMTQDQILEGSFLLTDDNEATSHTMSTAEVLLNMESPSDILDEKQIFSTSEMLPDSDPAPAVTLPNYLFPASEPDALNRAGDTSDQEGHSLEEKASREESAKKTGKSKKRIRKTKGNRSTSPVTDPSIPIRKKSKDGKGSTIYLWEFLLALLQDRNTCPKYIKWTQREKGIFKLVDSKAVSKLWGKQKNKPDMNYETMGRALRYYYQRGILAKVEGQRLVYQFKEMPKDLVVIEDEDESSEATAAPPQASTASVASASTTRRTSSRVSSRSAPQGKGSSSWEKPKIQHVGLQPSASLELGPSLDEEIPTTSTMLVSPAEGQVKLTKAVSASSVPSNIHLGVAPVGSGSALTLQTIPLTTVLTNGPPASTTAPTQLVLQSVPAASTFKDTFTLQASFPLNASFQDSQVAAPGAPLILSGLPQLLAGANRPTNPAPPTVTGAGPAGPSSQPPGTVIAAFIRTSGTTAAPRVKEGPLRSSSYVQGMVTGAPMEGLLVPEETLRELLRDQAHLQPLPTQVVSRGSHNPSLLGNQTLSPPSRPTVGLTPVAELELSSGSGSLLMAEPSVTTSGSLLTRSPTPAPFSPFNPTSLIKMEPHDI
Chain of CRX (O43186 whole entry): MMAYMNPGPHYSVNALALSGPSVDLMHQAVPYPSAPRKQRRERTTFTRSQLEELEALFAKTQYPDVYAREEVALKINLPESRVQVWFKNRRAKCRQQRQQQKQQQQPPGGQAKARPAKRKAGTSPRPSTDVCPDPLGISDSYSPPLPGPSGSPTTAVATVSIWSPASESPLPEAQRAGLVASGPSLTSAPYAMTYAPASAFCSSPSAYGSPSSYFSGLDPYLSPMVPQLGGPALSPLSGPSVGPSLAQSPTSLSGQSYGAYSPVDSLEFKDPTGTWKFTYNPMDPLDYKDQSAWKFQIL
Chain of ETV1 (P50549 whole entry): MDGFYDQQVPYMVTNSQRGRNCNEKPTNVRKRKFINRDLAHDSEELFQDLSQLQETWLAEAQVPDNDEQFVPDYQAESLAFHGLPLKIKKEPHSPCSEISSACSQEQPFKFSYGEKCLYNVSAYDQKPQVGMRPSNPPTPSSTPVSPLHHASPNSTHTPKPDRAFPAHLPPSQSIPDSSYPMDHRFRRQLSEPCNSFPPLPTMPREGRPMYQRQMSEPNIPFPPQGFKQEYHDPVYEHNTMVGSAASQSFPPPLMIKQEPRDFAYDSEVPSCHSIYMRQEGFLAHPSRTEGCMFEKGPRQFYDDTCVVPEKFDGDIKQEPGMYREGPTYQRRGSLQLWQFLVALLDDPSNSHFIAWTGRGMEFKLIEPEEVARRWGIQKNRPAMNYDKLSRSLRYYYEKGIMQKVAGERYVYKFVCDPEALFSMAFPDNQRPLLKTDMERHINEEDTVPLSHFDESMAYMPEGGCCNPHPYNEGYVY
Chain of HSF1 (Q00613 whole entry): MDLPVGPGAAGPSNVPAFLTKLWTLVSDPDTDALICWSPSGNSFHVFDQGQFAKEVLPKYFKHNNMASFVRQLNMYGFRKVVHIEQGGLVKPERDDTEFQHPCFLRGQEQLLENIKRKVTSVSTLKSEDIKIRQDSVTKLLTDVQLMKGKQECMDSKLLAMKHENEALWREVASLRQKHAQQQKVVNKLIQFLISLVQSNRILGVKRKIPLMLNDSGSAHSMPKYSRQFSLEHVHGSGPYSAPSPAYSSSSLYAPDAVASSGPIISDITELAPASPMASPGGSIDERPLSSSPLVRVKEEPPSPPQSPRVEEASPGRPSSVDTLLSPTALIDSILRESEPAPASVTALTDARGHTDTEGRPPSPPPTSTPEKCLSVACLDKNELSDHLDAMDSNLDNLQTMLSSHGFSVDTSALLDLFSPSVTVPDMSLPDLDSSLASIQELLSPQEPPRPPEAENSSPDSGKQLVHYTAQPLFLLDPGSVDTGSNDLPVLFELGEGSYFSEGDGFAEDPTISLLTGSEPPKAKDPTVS
Chain of ELF1 (P32519 whole entry): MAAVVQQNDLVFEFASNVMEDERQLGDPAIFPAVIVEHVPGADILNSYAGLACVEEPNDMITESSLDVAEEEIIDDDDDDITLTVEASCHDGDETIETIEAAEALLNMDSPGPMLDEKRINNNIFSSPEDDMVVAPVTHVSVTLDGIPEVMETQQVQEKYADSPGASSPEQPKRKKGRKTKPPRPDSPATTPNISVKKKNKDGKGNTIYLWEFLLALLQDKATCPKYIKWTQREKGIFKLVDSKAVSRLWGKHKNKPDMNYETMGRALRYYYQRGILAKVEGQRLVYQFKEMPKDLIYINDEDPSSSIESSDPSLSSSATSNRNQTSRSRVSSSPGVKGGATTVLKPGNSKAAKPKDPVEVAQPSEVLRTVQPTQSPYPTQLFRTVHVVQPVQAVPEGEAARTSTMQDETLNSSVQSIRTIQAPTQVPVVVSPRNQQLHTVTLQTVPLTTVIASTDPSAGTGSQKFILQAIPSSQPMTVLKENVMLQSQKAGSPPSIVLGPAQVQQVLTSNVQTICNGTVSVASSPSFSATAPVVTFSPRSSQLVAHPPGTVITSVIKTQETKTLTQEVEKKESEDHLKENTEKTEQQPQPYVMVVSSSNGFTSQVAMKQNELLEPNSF
Chain of SPIB (Q01892 whole entry): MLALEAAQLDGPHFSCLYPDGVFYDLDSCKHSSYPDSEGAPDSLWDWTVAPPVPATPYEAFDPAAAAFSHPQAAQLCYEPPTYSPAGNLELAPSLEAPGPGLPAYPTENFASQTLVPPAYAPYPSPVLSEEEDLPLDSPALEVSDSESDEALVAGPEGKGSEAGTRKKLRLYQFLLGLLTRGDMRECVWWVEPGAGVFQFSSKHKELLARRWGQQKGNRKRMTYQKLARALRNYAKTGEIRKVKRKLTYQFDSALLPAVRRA

Turning to TGTAAA, the binding signal with FLI1 is 1.22 fold enrichment (6-mer frequency, TF over GST control); in the assay with ELK1 it was 1.06 fold enrichment (6-mer frequency, TF over GST control); with GABPA it was 1.08 fold enrichment (6-mer frequency, TF over GST control); with ERG, 1.15 fold enrichment (6-mer frequency, TF over GST control); with ELF1 it was 1.14 fold enrichment (6-mer frequency, TF over GST control); in the assay with EHF, 1.13 fold enrichment (6-mer frequency, TF over GST control). For the same sequence, the binding signal with SPI1 is 1.26 fold enrichment (6-mer frequency, TF over GST control); in the assay with SPIB, 1.2 fold enrichment (6-mer frequency, TF over GST control); in the assay with ELK3, 1.09 fold enrichment (6-mer frequency, TF over GST control); in the assay with FEV, 1.08 fold enrichment (6-mer frequency, TF over GST control); with ETV5 it was 1.16 fold enrichment (6-mer frequency, TF over GST control); in the assay with HSF1 it was 1.2 fold enrichment (6-mer frequency, TF over GST control). Further, the binding signal was 1.24 fold enrichment (6-mer frequency, TF over GST control) with SPIC; 1.13 fold enrichment (6-mer frequency, TF over GST control) with ELF4; 1.1 fold enrichment (6-mer frequency, TF over GST control) in the assay with ELK4; 1.16 fold enrichment (6-mer frequency, TF over GST control) with ETV2; 1.23 fold enrichment (6-mer frequency, TF over GST control) with ELF3; 1.2 fold enrichment (6-mer frequency, TF over GST control) with CRX. Moreover, in the assay with ETV1, the binding signal was 1.14 fold enrichment (6-mer frequency, TF over GST control).
